Columns and labels:
[1] = target: Homeodomain-interacting protein kinase 3 (Homo sapiens) (UniProt Q9H422); details: at 10 µM
[2] = target: T1, Serine/threonine-protein kinase haspin (Homo sapiens) (UniProt Q8TF76); details: at 1 µM
T1 sequence (whole entry): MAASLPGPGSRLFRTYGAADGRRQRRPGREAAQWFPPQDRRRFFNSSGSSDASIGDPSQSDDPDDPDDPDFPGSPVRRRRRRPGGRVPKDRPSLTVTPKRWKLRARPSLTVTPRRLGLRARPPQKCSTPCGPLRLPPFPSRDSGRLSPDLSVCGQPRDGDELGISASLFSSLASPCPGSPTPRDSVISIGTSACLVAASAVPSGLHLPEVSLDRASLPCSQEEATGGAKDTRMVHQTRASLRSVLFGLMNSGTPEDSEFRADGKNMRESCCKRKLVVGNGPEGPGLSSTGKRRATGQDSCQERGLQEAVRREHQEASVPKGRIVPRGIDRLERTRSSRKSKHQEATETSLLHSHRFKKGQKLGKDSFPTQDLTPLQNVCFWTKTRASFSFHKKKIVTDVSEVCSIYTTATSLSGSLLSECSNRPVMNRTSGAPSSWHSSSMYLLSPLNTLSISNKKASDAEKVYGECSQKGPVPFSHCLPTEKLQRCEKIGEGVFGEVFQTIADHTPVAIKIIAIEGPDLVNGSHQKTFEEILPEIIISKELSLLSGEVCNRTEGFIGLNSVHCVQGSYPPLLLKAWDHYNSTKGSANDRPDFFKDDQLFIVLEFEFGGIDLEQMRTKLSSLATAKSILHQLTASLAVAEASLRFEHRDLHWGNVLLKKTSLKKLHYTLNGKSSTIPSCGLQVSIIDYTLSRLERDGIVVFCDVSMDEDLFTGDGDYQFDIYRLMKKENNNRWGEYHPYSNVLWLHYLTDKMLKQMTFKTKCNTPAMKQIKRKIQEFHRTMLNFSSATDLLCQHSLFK

[3] = target: T1, Serine/threonine-protein kinase haspin (Homo sapiens); details: at 10 µM
[4] = target: Tyrosine-protein kinase HCK (Homo sapiens) (UniProt P08631); details: at 1 µM
[5] = target: Tyrosine-protein kinase HCK (Homo sapiens) (UniProt P08631); details: at 10 µM
[6] = target: Tyrosine-protein kinase HCK (Homo sapiens) (UniProt P08631); details: at 1 µM; remark: listed apart in the source
[7] = target: Tyrosine-protein kinase HCK (Homo sapiens) (UniProt P08631); details: at 10 µM; remark: listed apart in the source
[8] = target: Insulin-like growth factor 1 receptor (Homo sapiens) (UniProt P08069); details: at 10 µM
[9] = target: T2, Protein kinase C zeta type (Homo sapiens) (UniProt Q05513); details: at 10 µM
T2 sequence (whole entry): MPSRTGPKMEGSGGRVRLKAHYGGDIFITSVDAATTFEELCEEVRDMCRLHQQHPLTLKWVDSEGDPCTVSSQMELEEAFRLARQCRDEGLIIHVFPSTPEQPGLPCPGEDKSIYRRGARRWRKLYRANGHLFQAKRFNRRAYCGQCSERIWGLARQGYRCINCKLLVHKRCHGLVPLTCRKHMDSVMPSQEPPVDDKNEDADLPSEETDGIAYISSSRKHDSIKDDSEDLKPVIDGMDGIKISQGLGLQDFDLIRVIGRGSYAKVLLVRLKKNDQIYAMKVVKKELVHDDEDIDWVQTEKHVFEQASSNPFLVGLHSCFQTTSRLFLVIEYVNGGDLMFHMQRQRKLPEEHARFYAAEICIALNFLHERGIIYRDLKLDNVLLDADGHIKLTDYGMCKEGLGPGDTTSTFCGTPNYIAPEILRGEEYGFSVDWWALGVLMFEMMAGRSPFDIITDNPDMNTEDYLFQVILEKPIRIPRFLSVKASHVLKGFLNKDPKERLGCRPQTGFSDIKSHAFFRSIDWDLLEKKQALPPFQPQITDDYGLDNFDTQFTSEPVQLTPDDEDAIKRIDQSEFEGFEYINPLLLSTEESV

[10] = target: Protein kinase C eta type (Homo sapiens) (UniProt P24723); details: at 1 µM
[11] = target: Protein kinase C eta type (Homo sapiens) (UniProt P24723); details: at 10 µM
[12] = target: Protein kinase C theta type (Homo sapiens) (UniProt Q04759); details: at 10 µM
[13] = target: T3, Protein kinase C iota type (Homo sapiens) (UniProt P41743); details: at 1 µM
T3 sequence (whole entry): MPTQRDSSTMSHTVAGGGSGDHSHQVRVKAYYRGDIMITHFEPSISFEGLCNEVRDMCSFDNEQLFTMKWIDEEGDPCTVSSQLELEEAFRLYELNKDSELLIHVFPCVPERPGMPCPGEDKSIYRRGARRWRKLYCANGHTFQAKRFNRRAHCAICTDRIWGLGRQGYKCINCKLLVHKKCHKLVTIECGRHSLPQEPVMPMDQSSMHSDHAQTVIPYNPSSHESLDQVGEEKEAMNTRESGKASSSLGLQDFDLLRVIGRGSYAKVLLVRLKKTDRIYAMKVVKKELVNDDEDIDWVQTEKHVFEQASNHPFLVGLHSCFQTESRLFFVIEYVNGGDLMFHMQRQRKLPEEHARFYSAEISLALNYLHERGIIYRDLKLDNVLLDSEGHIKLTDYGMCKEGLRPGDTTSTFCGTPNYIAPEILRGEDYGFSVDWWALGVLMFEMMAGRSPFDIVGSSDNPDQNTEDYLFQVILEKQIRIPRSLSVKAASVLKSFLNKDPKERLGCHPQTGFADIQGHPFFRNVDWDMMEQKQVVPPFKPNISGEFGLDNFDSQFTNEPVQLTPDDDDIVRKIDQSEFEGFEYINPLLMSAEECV

[14] = target: T3, Protein kinase C iota type (Homo sapiens); details: at 10 µM
[15] = target: T4, Serine/threonine-protein kinase D1 (Homo sapiens) (UniProt Q15139); details: at 10 µM
T4 sequence (whole entry): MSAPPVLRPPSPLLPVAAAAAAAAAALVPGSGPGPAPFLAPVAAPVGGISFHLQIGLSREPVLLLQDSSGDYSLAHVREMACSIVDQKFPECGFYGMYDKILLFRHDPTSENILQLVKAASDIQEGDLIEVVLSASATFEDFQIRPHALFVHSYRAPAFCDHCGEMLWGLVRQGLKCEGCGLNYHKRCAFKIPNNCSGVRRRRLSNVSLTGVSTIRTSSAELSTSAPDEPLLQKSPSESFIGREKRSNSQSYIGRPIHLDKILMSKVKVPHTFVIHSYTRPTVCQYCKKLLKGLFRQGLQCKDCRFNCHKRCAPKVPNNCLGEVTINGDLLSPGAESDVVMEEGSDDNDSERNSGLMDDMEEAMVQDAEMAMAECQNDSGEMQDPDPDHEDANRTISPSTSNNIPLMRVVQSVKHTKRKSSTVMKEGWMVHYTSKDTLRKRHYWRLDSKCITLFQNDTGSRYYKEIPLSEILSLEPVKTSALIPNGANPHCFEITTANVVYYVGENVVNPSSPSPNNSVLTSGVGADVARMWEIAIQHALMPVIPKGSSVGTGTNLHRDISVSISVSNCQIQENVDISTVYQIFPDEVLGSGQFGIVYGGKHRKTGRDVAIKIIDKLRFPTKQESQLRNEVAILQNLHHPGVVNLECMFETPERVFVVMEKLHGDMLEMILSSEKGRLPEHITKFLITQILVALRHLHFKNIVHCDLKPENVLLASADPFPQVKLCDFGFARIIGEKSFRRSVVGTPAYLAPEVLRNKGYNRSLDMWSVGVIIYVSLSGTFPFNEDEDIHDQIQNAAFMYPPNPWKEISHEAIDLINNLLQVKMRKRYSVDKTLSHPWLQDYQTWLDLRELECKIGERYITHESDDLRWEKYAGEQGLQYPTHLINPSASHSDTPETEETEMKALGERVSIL

[16] = target: T5, Serine/threonine-protein kinase D2 (Homo sapiens) (UniProt Q9BZL6); details: at 1 µM
T5 sequence (whole entry): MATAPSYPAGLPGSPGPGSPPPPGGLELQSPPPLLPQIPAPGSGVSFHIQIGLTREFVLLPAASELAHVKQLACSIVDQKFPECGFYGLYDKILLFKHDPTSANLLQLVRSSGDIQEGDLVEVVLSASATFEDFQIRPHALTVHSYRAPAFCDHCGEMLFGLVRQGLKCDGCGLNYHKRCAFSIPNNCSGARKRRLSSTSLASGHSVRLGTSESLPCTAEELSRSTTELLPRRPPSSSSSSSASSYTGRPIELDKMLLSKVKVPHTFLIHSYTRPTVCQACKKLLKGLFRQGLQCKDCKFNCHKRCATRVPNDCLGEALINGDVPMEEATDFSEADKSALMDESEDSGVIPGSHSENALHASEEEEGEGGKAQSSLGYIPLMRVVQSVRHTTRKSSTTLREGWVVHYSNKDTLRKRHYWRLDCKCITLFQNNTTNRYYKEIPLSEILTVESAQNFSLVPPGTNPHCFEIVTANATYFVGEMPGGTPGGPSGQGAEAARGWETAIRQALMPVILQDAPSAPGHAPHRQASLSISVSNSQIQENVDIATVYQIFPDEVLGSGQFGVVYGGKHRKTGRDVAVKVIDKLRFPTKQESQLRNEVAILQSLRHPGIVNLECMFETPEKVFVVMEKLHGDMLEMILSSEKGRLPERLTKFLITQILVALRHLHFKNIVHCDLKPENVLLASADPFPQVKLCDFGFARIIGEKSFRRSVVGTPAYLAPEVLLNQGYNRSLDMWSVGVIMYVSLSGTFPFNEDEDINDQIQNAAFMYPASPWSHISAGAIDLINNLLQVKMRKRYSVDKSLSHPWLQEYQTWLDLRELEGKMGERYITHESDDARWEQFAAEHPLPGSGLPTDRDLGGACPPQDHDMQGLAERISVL

[17] = target: T5, Serine/threonine-protein kinase D2 (Homo sapiens); details: at 10 µM
[18] = target: T4, Serine/threonine-protein kinase D1 (Homo sapiens); details: at 1 µM
[19] = target: Protein kinase C theta type (Homo sapiens) (UniProt Q04759); details: at 1 µM
[20] = target: Insulin-like growth factor 1 receptor (Homo sapiens) (UniProt P08069); details: at 1 µM

Chain of Tyrosine-protein kinase HCK (Homo sapiens) (P08631 2-526 limits assumed): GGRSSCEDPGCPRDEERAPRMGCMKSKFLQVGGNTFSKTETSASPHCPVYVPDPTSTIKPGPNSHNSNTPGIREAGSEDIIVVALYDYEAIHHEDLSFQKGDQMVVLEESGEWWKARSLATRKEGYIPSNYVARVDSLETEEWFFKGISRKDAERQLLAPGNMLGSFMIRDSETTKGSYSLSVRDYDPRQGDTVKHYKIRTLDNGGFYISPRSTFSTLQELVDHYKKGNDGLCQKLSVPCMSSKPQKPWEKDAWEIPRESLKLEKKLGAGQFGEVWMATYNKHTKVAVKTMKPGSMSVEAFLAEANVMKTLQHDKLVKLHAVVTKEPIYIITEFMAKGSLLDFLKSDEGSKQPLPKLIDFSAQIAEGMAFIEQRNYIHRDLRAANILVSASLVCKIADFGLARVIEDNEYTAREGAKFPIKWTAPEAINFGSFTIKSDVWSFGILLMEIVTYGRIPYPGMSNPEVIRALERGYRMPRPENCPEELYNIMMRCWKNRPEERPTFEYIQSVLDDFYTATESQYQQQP
Chain of Protein kinase C theta type (Homo sapiens) (Q04759 whole entry, looked up): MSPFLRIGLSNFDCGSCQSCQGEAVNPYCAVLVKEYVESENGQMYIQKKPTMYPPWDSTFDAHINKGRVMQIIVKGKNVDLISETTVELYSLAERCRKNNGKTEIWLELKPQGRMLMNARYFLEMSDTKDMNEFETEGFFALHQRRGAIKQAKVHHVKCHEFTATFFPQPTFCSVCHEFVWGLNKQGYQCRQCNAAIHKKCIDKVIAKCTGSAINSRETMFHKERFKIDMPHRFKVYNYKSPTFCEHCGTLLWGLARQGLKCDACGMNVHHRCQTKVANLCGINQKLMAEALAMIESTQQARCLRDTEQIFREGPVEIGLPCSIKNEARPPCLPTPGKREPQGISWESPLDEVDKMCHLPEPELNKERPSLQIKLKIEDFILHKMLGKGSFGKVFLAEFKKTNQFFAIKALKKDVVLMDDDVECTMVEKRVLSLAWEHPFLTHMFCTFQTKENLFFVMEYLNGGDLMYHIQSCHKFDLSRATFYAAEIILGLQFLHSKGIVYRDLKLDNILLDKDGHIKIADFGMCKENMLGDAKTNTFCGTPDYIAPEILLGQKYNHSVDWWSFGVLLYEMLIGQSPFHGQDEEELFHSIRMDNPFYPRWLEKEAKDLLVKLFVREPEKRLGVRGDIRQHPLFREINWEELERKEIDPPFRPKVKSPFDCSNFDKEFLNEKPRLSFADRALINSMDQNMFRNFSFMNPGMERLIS
Chain of Protein kinase C eta type (Homo sapiens) (P24723 whole entry): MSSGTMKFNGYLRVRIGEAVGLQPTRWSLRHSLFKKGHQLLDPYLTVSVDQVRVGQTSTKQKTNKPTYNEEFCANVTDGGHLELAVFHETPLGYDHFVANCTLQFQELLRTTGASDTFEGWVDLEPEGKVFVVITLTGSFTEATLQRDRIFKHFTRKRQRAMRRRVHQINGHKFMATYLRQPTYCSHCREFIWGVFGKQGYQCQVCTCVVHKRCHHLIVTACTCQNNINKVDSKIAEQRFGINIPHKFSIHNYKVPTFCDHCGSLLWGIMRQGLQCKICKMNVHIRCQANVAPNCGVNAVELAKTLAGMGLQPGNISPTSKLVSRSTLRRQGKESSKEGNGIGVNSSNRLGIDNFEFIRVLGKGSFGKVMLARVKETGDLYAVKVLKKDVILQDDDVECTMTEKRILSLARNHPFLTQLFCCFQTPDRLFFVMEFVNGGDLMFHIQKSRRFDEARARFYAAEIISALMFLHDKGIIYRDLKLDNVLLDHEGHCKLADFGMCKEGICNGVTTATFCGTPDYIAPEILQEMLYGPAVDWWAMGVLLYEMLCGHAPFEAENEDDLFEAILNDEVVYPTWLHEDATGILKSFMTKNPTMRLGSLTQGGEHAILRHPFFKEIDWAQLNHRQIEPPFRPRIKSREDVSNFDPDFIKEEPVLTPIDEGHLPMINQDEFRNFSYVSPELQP
Chain of Insulin-like growth factor 1 receptor (Homo sapiens) (P08069 31-736 limits assumed): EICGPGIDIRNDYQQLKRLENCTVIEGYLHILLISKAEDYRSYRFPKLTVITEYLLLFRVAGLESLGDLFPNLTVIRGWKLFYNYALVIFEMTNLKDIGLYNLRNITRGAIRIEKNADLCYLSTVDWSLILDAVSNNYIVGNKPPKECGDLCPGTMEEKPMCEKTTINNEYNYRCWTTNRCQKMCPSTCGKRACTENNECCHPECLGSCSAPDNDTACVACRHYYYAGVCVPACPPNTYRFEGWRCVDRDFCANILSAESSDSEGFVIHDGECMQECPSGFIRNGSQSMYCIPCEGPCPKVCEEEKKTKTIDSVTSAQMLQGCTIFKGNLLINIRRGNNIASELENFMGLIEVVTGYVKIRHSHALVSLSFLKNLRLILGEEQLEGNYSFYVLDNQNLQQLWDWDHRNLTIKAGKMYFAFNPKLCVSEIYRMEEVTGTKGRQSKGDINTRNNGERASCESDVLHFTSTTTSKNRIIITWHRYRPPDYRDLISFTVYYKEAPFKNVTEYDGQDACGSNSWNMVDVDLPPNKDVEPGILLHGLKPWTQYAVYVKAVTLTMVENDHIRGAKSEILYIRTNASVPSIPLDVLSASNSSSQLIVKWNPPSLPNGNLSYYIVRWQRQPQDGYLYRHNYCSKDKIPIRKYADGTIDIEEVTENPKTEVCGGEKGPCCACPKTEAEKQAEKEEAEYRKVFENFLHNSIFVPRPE
Chain of Insulin-like growth factor 1 receptor (Homo sapiens) (P08069 741-1367 limits assumed): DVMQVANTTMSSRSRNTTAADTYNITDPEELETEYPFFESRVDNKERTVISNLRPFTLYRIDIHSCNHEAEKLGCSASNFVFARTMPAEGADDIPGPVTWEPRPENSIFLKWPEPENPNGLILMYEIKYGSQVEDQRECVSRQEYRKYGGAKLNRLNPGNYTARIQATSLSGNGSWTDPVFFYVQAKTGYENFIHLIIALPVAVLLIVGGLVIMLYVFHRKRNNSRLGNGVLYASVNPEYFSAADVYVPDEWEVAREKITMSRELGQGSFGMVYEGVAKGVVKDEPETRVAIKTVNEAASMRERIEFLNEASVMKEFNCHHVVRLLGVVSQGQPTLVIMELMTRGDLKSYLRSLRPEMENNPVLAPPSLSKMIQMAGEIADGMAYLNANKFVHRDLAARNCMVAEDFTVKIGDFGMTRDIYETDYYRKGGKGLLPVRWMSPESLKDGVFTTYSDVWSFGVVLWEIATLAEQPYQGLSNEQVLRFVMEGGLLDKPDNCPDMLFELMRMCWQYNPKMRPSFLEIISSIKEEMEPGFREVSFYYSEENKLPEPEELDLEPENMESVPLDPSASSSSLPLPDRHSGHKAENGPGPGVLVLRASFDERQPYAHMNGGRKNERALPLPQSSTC
Chain of Homeodomain-interacting protein kinase 3 (Homo sapiens) (Q9H422 whole entry, looked up): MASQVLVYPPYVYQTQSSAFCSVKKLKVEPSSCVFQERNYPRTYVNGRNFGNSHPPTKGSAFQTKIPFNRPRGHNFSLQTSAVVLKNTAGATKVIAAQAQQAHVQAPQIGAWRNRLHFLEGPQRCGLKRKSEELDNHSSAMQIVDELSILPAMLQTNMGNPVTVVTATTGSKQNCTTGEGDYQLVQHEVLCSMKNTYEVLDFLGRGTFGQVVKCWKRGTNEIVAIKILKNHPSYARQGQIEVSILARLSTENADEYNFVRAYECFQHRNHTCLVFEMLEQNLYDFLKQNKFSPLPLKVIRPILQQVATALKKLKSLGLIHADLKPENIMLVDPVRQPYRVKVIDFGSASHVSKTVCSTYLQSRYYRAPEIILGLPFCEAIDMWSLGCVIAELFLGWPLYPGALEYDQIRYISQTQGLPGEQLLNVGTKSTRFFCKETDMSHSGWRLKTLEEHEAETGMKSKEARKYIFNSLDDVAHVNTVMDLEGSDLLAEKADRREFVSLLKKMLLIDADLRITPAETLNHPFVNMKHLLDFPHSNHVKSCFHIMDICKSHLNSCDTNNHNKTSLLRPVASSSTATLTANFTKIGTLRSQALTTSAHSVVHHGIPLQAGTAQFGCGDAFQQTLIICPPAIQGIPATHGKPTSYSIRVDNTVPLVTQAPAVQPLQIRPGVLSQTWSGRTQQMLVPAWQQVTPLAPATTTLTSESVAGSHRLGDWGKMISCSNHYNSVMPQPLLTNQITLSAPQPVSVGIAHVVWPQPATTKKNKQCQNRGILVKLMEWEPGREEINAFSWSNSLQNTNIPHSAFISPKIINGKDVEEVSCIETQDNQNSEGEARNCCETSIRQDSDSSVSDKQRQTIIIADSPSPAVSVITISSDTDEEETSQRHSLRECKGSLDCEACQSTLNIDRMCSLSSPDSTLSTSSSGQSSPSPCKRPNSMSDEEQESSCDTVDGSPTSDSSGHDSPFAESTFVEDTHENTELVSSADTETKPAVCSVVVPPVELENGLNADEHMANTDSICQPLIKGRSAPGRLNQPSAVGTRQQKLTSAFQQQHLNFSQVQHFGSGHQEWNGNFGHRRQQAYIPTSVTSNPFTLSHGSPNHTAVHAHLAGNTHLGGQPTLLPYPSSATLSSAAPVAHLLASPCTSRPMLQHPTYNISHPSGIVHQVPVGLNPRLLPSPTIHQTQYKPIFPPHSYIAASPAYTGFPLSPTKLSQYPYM

Row | Compound | residual activity [1] [%] | residual activity [2] [%] | residual activity [3] [%] | residual activity [4] [%] | residual activity [5] [%] | residual activity [6] [%] | residual activity [7] [%] | residual activity [8] [%] | residual activity [9] [%] | residual activity [10] [%] | residual activity [11] [%] | residual activity [12] [%] | residual activity [13] | residual activity [14] [%] | residual activity [15] [%] | residual activity [16] [%] | residual activity [17] [%] | residual activity [18] [%] | residual activity [19] [%] | residual activity [20] [%]
1 | COc1cc2ncnc(Nc3ccc(NC(=O)c4ccccc4)cc3)c2cc1OC | 90 | 92 | 59 | 69 | 20 | 100 | 60 | 135 | 103 | 137 | 95 | 101 | 101% (inactive) | 66 | 88 | 100 | 106 | – | – | –
2 | N#CC(C#N)=C(N)/C(C#N)=C/c1ccc(O)cc1 | – | 88 | 65 | 84 | 64 | 99 | 87 | – | – | 118 | 81 | – | 81% (inactive) | 75 | – | – | – | 93 | – | –
3 | c1ccc2c(-c3ccncc3)c[nH]c2c1 | 91 | 48 | 8 | 68 | 65 | 104 | 89 | – | 84 | 64 | 17 | 70 | 89% (inactive) | 67 | 69 | 104 | 106 | 87 | 88 | –
4 | O=C(Nc1cccc(Nc2cc(Nc3cccc(C(F)(F)F)c3)ncn2)c1)C1CC1 | 102 | 110 | 82 | 96 | 52 | 98 | 83 | 115 | 87 | 117 | 87 | 80 | 97% (inactive) | 111 | 88 | 107 | 110 | 99 | – | 141
5 | CC(=O)O/N=C1\C(=C2\C(=O)Nc3cc(Br)ccc32)Nc2ccccc21 | 76 | 93 | 74 | 22 | 9 | 3 | -1 | 110 | 95 | 101 | 106 | 96 | 104% (inactive) | 103 | – | 104 | 102 | 85 | 97 | 142
6 | N#CCCc1ccc2c(c1)-c1[nH]c3ccc([N+](=O)[O-])cc3c1CC(=O)N2 | – | – | 74 | 30 | 6 | 27 | 16 | 144 | 41 | – | – | – | – | 67 | 76 | – | – | – | – | 117
7 | CC[n+]1c(/C=C/N(C)c2ccccc2)n(-c2ccccc2)c2ccc(-c3nc4ccccc4s3)cc21 | – | 99 | 59 | 97 | 34 | 104 | 95 | 43 | 96 | 119 | 88 | 84 | 93% (inactive) | 88 | 90 | 95 | 114 | 92 | 96 | 126
8 | O=C1Nc2ccc(Br)cc2/C1=C\c1cc2c([nH]1)CCCC2 | 76 | – | – | 59 | 52 | – | – | 128 | 102 | 102 | 73 | 99 | 84% (inactive) | 78 | – | – | 106 | – | 100 | –

— ChEMBL document CHEMBL2218924, “A broad activity screen in support of a chemogenomic map for kinase signalling research and drug discovery” (Biochem J, 2013)
